Experimental data: PubChem BioAssay
The source made the active and inactive calls.

Experiments:
[1] = system: Plasmodium falciparum Sir2 (PF13_0152, Sir2A); assay: pfSir2 binders on small-molecule microarrays, primary screen, biochemical, small-molecule microarray, 635 nm fluorescence (AID 1098); settings: small-molecule microarray binding, fluorescence 635 nm; higher = more signal;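 also: score merges spot fluorescence intensity with its signal-to-noise ratio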
[2] = small-molecule microarray binders of probe aDKK1, primary screen, biochemical, biotinylated probe, 635/667 nm fluorescence (AID 1099); settings: higher = more signal;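 also: score merges 667nm spot fluorescence with signal to noise across triplicate slides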
[3] = small-molecule microarray binders of probe aCHRDL2, primary screen, biochemical, biotinylated probe, 635/667 nm fluorescence (AID 1100); settings: higher = more signal
[4] = splicing luciferase reporter signal modulators, primary screen, spliceosome inhibition project, cell-based, HEK293, splice +/- reporter (AID 1101); settings: luminescence, 24 h, higher = more signal, called active from +8 up or from −8 down;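 also: HEK293 cells carrying a splicing-competent luciferase reporter gene; test concentration not given here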
[5] = target: Fibroblast growth factor 10 (Homo sapiens) (UniProt O15520); assay: FGF10 binders on small-molecule microarrays, primary screen, biochemical, small-molecule microarray, 635 nm fluorescence (AID 1102); settings: FGF10 binding, fluorescence 635 nm, higher = more signal
Chain of Fibroblast growth factor 10 (Homo sapiens) (O15520 whole entry, looked up): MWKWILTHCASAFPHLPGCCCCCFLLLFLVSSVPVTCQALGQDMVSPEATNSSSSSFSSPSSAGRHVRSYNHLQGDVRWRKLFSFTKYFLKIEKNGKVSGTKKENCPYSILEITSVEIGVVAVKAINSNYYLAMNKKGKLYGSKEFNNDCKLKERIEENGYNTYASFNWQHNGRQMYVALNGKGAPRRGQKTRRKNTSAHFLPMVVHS

[6] = system: glycogen synthase kinase-3 (GSK3A per assay name; protocol says GSK3B); assay: GSK3 binders on small-molecule microarrays, primary screen, biochemical, small-molecule microarray, 635 nm fluorescence, GSK3A (AID 1103); settings: small-molecule microarray binding, fluorescence 635 nm; higher = more signal; also: the record names both GSK3A and GSK3B
[7] = target: Epidermal growth factor receptor (Homo sapiens) (UniProt P00533); assay: EGFR binders on small-molecule microarrays, primary screen, biochemical, small-molecule microarray, 635 nm fluorescence (AID 1104); settings: EGFR binding, higher = more signal;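 also: score merges 667 nm emission intensity with spot signal to noise over triplicate slides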
Chain of Epidermal growth factor receptor (Homo sapiens) (P00533 whole entry, looked up): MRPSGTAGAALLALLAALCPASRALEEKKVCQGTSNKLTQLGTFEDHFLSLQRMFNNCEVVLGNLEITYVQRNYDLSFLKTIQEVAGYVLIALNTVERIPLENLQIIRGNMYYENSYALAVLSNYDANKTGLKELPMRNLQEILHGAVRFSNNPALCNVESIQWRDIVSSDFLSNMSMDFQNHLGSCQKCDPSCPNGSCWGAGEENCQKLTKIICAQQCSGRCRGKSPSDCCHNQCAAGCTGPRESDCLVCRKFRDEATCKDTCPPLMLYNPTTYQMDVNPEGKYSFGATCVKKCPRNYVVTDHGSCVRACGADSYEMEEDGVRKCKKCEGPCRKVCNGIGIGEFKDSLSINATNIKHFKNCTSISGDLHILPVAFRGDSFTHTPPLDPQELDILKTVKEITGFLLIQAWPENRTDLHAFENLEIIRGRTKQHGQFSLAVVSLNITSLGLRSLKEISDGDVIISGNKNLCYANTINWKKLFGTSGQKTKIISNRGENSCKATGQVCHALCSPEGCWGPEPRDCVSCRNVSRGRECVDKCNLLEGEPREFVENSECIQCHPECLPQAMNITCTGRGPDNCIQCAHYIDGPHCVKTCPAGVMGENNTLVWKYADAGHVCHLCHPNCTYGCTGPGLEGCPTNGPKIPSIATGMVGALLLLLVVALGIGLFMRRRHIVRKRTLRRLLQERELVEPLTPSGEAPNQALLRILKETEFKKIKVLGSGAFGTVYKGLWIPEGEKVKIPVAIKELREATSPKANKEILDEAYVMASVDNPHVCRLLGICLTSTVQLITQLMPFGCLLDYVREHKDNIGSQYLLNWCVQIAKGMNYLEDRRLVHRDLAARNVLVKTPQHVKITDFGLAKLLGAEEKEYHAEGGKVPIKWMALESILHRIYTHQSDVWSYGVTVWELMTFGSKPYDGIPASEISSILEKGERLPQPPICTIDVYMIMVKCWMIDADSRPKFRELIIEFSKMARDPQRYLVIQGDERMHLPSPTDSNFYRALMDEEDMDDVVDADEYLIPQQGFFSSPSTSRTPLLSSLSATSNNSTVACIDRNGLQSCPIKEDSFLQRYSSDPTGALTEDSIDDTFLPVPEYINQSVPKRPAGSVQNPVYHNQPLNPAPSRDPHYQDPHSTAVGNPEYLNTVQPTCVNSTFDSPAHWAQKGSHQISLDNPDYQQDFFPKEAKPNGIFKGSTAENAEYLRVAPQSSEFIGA

[8] = target: Follistatin-related protein 3 (Homo sapiens) (UniProt O95633); assay: FSTL3 binders on small-molecule microarrays, primary screen, biochemical, small-molecule microarray, 635 nm fluorescence (AID 1105); settings: FSTL3 binding, higher = more signal;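 also: score merges emission near 667 nm and signal to noise per printed spot across three slides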
Chain of Follistatin-related protein 3 (Homo sapiens) (O95633 whole entry, looked up): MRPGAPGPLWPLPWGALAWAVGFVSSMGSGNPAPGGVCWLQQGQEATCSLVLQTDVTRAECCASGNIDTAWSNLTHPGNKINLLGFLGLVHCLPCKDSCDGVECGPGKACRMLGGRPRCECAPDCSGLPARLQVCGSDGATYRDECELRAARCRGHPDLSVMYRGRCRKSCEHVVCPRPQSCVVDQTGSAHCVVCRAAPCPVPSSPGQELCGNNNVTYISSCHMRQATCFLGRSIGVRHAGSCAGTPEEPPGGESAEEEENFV

[9] = target: Dickkopf-related protein 1 (Homo sapiens) (UniProt O94907); assay: DKK1 binders on small-molecule microarrays, primary screen, biochemical, small-molecule microarray, 635 nm fluorescence scan (AID 1106); settings: DKK1 binding, higher = more signal;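 also: score merges emission near 667 nm with signal to noise over three replicate slides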
Chain of Dickkopf-related protein 1 (Homo sapiens) (O94907 whole entry, looked up): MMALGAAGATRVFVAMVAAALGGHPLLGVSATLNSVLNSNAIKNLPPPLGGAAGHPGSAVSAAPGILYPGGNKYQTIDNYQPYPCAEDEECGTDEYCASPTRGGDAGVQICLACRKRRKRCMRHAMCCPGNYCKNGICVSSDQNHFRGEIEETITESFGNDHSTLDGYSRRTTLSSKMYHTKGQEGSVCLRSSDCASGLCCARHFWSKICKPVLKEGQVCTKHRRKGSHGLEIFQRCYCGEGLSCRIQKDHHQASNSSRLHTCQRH

[10] = system: Inhibin beta A chain (activin A); assay: INHBA (activin A) binders on microarrays, primary screen, biochemical, small-molecule microarray, 635 nm fluorescence scan (AID 1107); settings: small-molecule microarray binding, higher = more signal;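 also: mouse activin A protein probed at 4.33 µg/mL on printed slides; score merges bound-protein fluorescence near 667 nm with spot signal-to-noise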
[11] = system: Human papillomavirus type 1a protein E7 (residues 44-93); assay: HPV1a E7 fragment binders on microarrays, primary screen, biochemical, small-molecule microarray, residues 44-93, 635 nm fluorescence (AID 1108); settings: small-molecule microarray binding, fluorescence 635 nm; higher = more signal;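 also: E7 fragment applied at 1 µg/mL in TBST for 1 h at 4 C; score combines spot fluorescence with its signal to noise ratio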
[12] = modulators of HCV replicon luciferase signal, primary screen, HCV replication inhibitor project, Huh7 cells, luciferase reporter (AID 1109); settings: 48 h, higher = more signal;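 also: huh7 hepatoma cells harbouring a luciferase neomycin HCV replicon reporter; luciferase luminescence as measure of HCV replicon replication; test concentration not given here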
[13] = target: Left-right determination factor 2 (Homo sapiens) (UniProt O00292); assay: LEFTY2 binders on small-molecule microarrays, primary screen, biochemical, small-molecule microarray, 635 nm fluorescence scan (AID 1110); settings: LEFTY2 binding, higher = more signal
Chain of Left-right determination factor 2 (Homo sapiens) (O00292 whole entry, looked up): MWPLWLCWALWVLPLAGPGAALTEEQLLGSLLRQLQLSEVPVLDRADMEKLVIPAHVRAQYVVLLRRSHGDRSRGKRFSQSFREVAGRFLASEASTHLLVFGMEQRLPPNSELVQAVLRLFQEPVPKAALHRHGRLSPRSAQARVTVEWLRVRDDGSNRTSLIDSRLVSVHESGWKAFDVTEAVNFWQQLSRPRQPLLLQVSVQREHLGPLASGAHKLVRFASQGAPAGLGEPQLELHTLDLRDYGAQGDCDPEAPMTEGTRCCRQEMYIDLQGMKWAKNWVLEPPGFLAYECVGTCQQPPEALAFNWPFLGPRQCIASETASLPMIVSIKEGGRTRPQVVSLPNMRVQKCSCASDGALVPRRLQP

[14] = target: Calmodulin-1 (Homo sapiens) (UniProt P0DP23); assay: CALM1 binders on microarrays, EGTA buffer, profiling panel, biochemical, small-molecule microarray, Cy5-labelled CALM1 (AID 1111); settings: Cy5-CALM1 binding fluorescence, higher = more signal;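 also: labelled calmodulin applied in Tris saline Tween buffer holding calcium plus EGTA and DTT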
[15] = target: Calmodulin-1 (Homo sapiens) (UniProt P0DP23); assay: calcium-bound CALM1 binders on microarrays, profiling panel, artefact control for SMM control-protein annotation, biochemical, small-molecule microarray, Cy5-labelled CALM1, plus calcium (AID 1112); settings: Cy5-CALM1 binding fluorescence, higher = more signal;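 also: score merges spot fluorescence with signal to noise from triplicate slides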
[16] = small-molecule microarray binders of probe aWnt5a, primary screen, biochemical, biotinylated probe, 635/667 nm fluorescence (AID 1113); settings: higher = more signal;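 also: score merges 667 nm fluorescence intensity with signal-to-noise per printed feature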
[17] = small-molecule microarray binders of probe aShh, primary screen, biochemical, biotinylated probe, 635/667 nm fluorescence (AID 1114); settings: higher = more signal;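 also: probe is biotin-labelled aShh protein from a stem cell growth factor screen; measures binding of labelled protein to compounds printed on the slide; score merges feature fluorescence at 667 nm with signal-to-noise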
[18] = small-molecule microarray binders of probe aNog, primary screen, biochemical, biotinylated probe, 635/667 nm fluorescence (AID 1115); settings: higher = more signal;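 also: probe is biotinylated aNog protein used at 0.15 µg/mL for 1 h at 4 C; z-score combines 667 nm fluorescence of each spot with its signal to noise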
[19] = target: Torsin-1A-interacting protein 1 (Homo sapiens) (UniProt Q5JTV8); assay: LAP1 binders from COS7 cell lysate, primary screen, small-molecule microarray, 635/667 nm fluorescence (AID 1116); settings: COS7-hLAP1 lysate binding, 635 nm fluorescence, higher = more signal
Chain of Torsin-1A-interacting protein 1 (Homo sapiens) (Q5JTV8 whole entry, looked up): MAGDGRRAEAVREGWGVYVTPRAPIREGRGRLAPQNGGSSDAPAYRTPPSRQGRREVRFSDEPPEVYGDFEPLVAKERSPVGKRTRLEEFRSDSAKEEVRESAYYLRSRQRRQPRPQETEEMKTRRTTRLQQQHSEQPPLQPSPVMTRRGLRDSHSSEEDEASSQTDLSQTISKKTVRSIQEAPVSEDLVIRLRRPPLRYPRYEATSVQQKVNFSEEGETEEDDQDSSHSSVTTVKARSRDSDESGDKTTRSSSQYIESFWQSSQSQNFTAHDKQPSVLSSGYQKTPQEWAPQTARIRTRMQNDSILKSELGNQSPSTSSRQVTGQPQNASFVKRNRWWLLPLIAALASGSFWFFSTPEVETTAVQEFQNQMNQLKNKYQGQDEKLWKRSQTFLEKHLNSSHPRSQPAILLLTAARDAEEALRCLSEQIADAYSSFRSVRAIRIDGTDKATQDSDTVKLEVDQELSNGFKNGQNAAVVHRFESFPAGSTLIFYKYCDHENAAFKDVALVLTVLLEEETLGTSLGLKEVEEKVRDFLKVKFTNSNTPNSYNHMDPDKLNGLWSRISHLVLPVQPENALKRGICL

[20] = target: Alpha-bungarotoxin (Bungarus multicinctus) (UniProt P60615); assay: alpha-bungarotoxin binders on microarray, profiling panel, artefact control for SMM control protein annotation, biochemical, small-molecule microarray, Alexa647 label, 635/667 nm fluorescence (AID 1117); settings: alpha-BTX-A647 binding fluorescence, higher = more signal
Chain of Alpha-bungarotoxin (Bungarus multicinctus) (P60615 whole entry, looked up): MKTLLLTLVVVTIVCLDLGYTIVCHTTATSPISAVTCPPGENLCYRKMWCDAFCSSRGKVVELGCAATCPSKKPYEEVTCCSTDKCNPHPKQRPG

| Compound | composite z-score [1] | composite z-score [2] | composite z-score [3] | z-score [4] | composite z-score [5] | composite z-score [6] | composite z-score [7] | composite z-score [8] | composite z-score [9] | composite z-score [10] | composite z-score [11] | z-score [12] | composite z-score [13] | composite z-score [14] | composite z-score [15] | composite z-score [16] | composite z-score [17] | composite z-score [18] | composite z-score [19] | composite z-score [20] |
| --- | --- | --- | --- | --- | --- | --- | --- | --- | --- | --- | --- | --- | --- | --- | --- | --- | --- | --- | --- | --- |
| O=c1c2ccc(Br)cc2nc(-c2ccccc2)n1Cc1cccc(O)c1 | 0.524 | 0.864 | 0.715 | -0.376 (inactive) | 0.528 | 0.476 | 0.145 | 0.547 | 0.0301 | 0.41 | -0.128 | -0.153 | 0.194 | 2.32 | 0.756 | 0.0438 | -0.305 | -0.218 | 2.51 | 1.8 |
| C[N+](C)(C)CCCC[C@@H]1NC(=O)[C@@H]2C[C@H](C(=O)NCCCCCNC(=O)CS)[C@H](c3cccc(OCCO)c3)N2C1=O | 1.71 | -0.14 | -0.149 | 0.241 (inactive) | 0.545 | 0.23 | 0.0868 | -0.19 | 0.585 | -0.003 | 0.911 | -0.193 | 0.0926 | -0.0534 | 0.581 | -0.0478 | 0.151 | 0.0197 | -0.034 | 0.568 |
| CN(C)CCCCNC(=O)[C@H]1C[C@H]2C(=O)N[C@@H](CCCC[N+](C)(C)C)C(=O)N2[C@H]1c1cccc(OCCO)c1 | 1.57 | -0.124 | 0.15 | -0.698 (inactive) | 0.217 | 0.571 | 0.126 | 0.738 | 0.797 | 0.877 | 1.37 | -0.156 | 0.206 | 0.285 | -0.166 | -0.0792 | 0.13 | 0.0286 | 0.116 | 0.112 |
| OCCCC1=CC(c2cccs2)N(Cc2cccc(OC(F)(F)F)c2)CC1 (stereo not given) | 1.32 | -0.14 | -0.138 | -0.733 (inactive) | -0.566 | -0.729 | -0.547 | -0.537 | -0.015 | 0.756 | -0.571 | -2.1 | -0.0424 | -0.957 | 0.639 | -0.13 | -0.221 | 1.41 | -0.0673 | -0.0302 |
| COc1ccccc1CN1C(=O)c2ccccc2[C@@]2(Cc3ccccc3N(C3CC3)C2=O)[C@@H]1c1ccc(CO)cc1 | 0.76 | -0.0899 | 0.322 | 0.312 (inactive) | -0.671 | -0.928 | -0.724 | -0.279 | -0.535 | 0.52 | -0.447 | -0.344 | -0.921 | 0.117 | -0.164 | -0.131 | 0.0062 | -0.422 | -0.455 | 0.134 |
| C[C@H]1ON(c2ccccc2)[C@@H](c2ccccc2)[C@@H]1C(=O)N1C(=O)OC[C@@H]1c1ccccc1 | 0.0672 | -0.138 | -0.351 | 0.216 (inactive) | 0.675 | 0.363 | 0.356 | 0.699 | 0.289 | 0.631 | 0.184 | -0.432 | 0.521 | -0.238 | -0.162 | -0.134 | -0.251 | -0.0855 | 0.357 | -0.1 |
| COCCOC(=O)N1C(=O)[C@@]2(c3cc(C#Cc4ccc(OC)cc4)ccc31)[C@H](C(=O)N1CCc3cc(OC)c(OC)cc3C1)[C@H]1C(=O)O[C@H](c3ccccc3)[C@H](c3ccccc3)N1[C@@H]2c1ccc(OCCO)cc1 | -0.352 | 0.218 | -0.0585 | -0.32 (inactive) | 0.705 | 1.03 | 0.595 | 0.997 | 0.588 | 0.115 | 0.577 | -0.195 | 0.516 | 1.24 | 0.897 | -0.0482 | -0.138 | 0.0637 | 0.247 | 1.41 |
| C[N+](C)(C)CCCC[C@@H]1NC(=O)[C@@H]2C[C@H](C(=O)O)[C@H](c3cccc(OCCO)c3)N2C1=O | 1.53 | -0.066 | 0.667 | -0.11 (inactive) | 0.11 | -0.144 | -0.188 | -0.492 | 0.503 | 0.146 | 0.17 | -0.208 | -0.8 | -0.705 | 0.417 | -0.276 | -0.0681 | -0.326 | -0.0851 | -1.03 |
| NC(=O)NCC#Cc1ccc2c(c1)[C@]1(C(=O)N2)[C@H](c2ccc(O)cc2)N2[C@H](c3ccccc3)[C@H](c3ccccc3)OC(=O)[C@H]2[C@@H]1C(N)=O | 0.855 | 0.431 | 0.55 | -0.278 (inactive) | -0.0652 | -1.08 | -0.341 | -0.934 | -0.343 | 0.286 | -0.366 | 0.114 | -0.749 | -0.571 | 0.261 | -0.185 | 0.0469 | 0.218 | -0.757 | 0.387 |
| CC(C)c1ccc(NN2C(C(O)c3cccs3)C=CC3C(=O)N(c4ccccc4)C(=O)C32)cc1 (stereo not given) | 1.02 | 0.0558 | 0.928 | 0.356 (inactive) | 0.461 | 1.31 | 0.156 | 1.21 | -0.054 | 0.975 | 1.4 | -0.531 | -0.0393 | 2.29 | 0.795 | 0.0364 | -0.304 | 0.113 | 0.789 | 1.01 |
